For one assay, the system named is Mel-DCC-11. The experiment in a line: cell viability relative to DMSO control (fraction of DMSO control); higher = less cytotoxic, active = 0.5 or less. The conditions noted are these: 1 µM; 120 h. The method in brief: (§1)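 Three cell types were screened against 315 approved anti-cancer drugs from TargetMol, acoustically pre-spotted in 384-well plates at 1 µM in duplicate over 120 h: NHEM-hTERT immortalized melanocytes (2500/well), patient-derived Mel-DCC-11 and its resistant subline Mel-DCC-11-R (both 1500/well), all in 40 µl per well. The subline was tested alone and with 8 µM of its selecting drug. Viability, measured by luminescence, was normalised to vehicle controls and averaged across duplicates, with ATPlite 1step as the readout.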

A further assay relates to NHEM-hTERT. Described as above. The note with it: 1 µM; 120 h. The method in brief: as §1
Another assay has as its system Mel-DCC-11-R. The experiment in a line: cell viability relative to DMSO control (fraction of DMSO control); higher = less cytotoxic, active = 0.8 or less. The conditions noted are these: 1 µM, 120 h. The method in brief: as §1

Unmarked numbers belong to inactive results.

On to `Nc1ncn([C@H]2C[C@H](O)[C@@H](CO)O2)c(=O)n1` [Decitabine], for which the cell viability in the assay with Mel-DCC-11 was 2.02; in the assay with NHEM-hTERT, 0.907; in the assay on Mel-DCC-11-R (vemurafenib co-treatment 0 µM) it was 1.31; in the assay with Mel-DCC-11-R (vemurafenib co-treatment 8 µM), 0.968.
For `CCCCc1nc2cc(/C=C/C(=O)NO)ccc2n1CCN(CC)CC` [Pracinostat] the same measures were 1.1, 0.747, 0.699 (active) and 0.453 (active).
Taken in the same sequence, the figures for `CCc1ccc(CCOc2ccc(CC3SC(=O)NC3=O)cc2)nc1.Cl` (stereo not drawn) [Pioglitazone hydrochloride] were 0.8, 1.09, 0.921 and 1.18.
Take `O=c1cc[nH]c(=O)[nH]1` [Uracil]: the cell viability with Mel-DCC-11 is 0.996; in the assay with NHEM-hTERT, 1.1; in the assay on Mel-DCC-11-R (vemurafenib co-treatment 0 µM), 0.875; in the assay on Mel-DCC-11-R (vemurafenib co-treatment 8 µM), 1.01.
For `Cl.N=c1ccn2c(n1)O[C@H]1[C@H](O)[C@@H](CO)O[C@H]12` [Cyclocytidine hydrochloride] the same measures were 0.737, 0.845, 0.873 and 0.599 (active).
Taken in the same sequence, the figures for `C/C(=C\c1csc(C)n1)[C@@H]1C[C@@H]2O[C@]2(C)CCC[C@H](C)[C@H](O)[C@@H](C)C(=O)C(C)(C)[C@@H](O)CC(=O)N1` [Ixabepilone] were 0.316 (active), 0.595, 0.67 (active) and 0.377 (active).
For `Cl.N=C1CCCN1Cc1[nH]c(=O)[nH]c(=O)c1Cl` [Tipiracil hydrochloride] the same measures were 0.924, 0.914, 0.816 and 0.877.

These data come from the supplement of paper PMC12808144.
